pPAFAH FP inh: inhibitors of human plasma PAF acetylhydrolase (pPAFAH); recombinant pPAFAH, FP-rhodamine probe fluorescence polarization; AID 463082; inhibition, % at 3.39 µM; 1.5% of 330,000 active; Q13093;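 active = inhibition above the mean inhibition across the screen plus 3 SD, cut at about 25% in these data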;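 also: inhibitors block binding of the rhodamine activity-based probe so polarization drops; 0% = enzyme with DMSO and 100% = wells lacking pPAFAH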
ATG4B inhibitor: ATG4B (human) cysteine protease inhibition | Q9Y4P1 | ATG4B cleavage of LC3-PLA2, NBD-HPC fluorescence, 1 h | inhibition, % at 8.33 µM | 0.51% of 340,000 active; in the data active = inhibition above about 40%
PAFAH1B2 FP inh: PAFAH1B2 (human) inhibition; P68402; recombinant PAFAH1B2, FP-rhodamine activity probe, fluorescence polarization; inhibition, % at 3.39 µM; 1.2% of 340,000 active; AID 492953;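 active = inhibition above the mean of all tested compounds plus 3 SD, cut at about 24% in these data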;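 also: 0% = enzyme with DMSO and 100% = wells lacking PAFAH1B2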
Target sequence (P68402 whole entry, looked up): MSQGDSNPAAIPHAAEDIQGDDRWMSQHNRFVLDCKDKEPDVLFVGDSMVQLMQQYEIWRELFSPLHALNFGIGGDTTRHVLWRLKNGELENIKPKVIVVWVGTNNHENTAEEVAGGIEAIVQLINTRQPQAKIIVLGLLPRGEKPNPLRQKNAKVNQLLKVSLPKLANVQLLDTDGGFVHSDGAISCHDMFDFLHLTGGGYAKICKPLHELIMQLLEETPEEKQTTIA
PAFAH2 inh: PAFAH2 (human) inhibition; AID 492956; Q99487; inhibition, % at 3.39 µM; 0.99% of 340,000 active; recombinant PAFAH2, FP-rhodamine activity probe, fluorescence polarization;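 active = inhibition above the mean over all tested compounds plus 3 SD, cut at about 30% in these data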;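 also: inhibitors block probe labeling of enzyme so polarization drops; 0% = enzyme with DMSO and 100% = wells lacking PAFAH2 protein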
DAGLB inh: blocks human DAGLB lipase activity. inhibition, % at 5.17 µM. HEK293T DAGLB membrane lysate, EnzChek fluorogenic substrate. 0.059% of 340,000 active; in the data active = inhibition above about 34%;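 also: 0% = enzyme with vehicle and 100% = wells lacking enzyme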
PAFAH1B3 FP inh: inhibitors of human PAFAH1B3; Q15102; recombinant PAFAH1B3, FP-rhodamine probe, fluorescence polarization; inhibition, % at 3.39 µM; 0.28% of 340,000 active; AID 492972;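 active = inhibition above the screen-wide average of all tested compounds plus 3 SD, cut at about 25% in these data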;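 also: 0% = enzyme with DMSO only and 100% = wells lacking PAFAH1B3 protein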
ATG4B confirm: ATG4B (human) inhibition, single-dose confirmed. shares compounds with ATG4B inhibitor. ATG4B protease fluorescent substrate cleavage assay. inhibition, % at 8.33 µM. 92% of 320 active. AID 504757; in the data active = inhibition above about 39%
PLA2 ctr: PLA2 (human) inhibition in ATG4B counter-screen; inhibition, % at 8.33 µM; shares compounds with ATG4B inhibitor; purified PLA2, NBD-C6-HPC fluorescence, 45 min; 66% of 1,600 active; AID 588402; in the data active = inhibition above about 50%
Target sequence (P04054 whole entry, looked up): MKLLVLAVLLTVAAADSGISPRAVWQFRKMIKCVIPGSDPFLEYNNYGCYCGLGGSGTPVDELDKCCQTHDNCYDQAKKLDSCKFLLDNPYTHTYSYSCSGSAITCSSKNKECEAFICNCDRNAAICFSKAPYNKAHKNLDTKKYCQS
Numbers without * were called inactive; · = no result shown. Hits are enriched below; roughly 3% of the tested compounds scored in any of these assays.

SMILES	pPAFAH FP inh	ATG4B inhibitor	PAFAH1B2 FP inh	PAFAH2 inh	DAGLB inh	PAFAH1B3 FP inh	PLA2 ctr	others
CC(=O)c1c(C)[nH]c(C(=O)OCC(=O)N(Cc2ccccc2)C(C)(C)C)c1C	·	-10	15	4	-2	7	·
CCCCN1C(=O)/C(=C/C=C2\SCCN2C)SC1=S	·	73*	-1	23	1	0	80*
COc1ccccc1Nc1cc(C(=O)N2CCc3ccccc3C2)c2ccccc2n1	3	·	·	·	·	·	·
Nc1nonc1C(=O)NCCN=Cc1cc(Cc2ccccc2)cc(Br)c1O	33*	86*	10	3	8	6	72*
CC(C)c1ccc(NC2CCCN(C(=O)CC3CCCC3)C2)cc1 (stereo not drawn)	2	87*	19	6	-3	3	89*
COc1ccc(N2CCN(C(=O)CN3C(=O)NC4(CCCCCC4)C3=O)CC2)cc1	0	-4	6	-3	3	6	·
CCc1ccc2c(c1)C(=O)C[C@]1(CCC[C@H](C)C1)O2	-3	-1	4	-5	-6	4	·
Cc1cn(CC(=O)NCCCN2CCCC2=O)c(=O)[nH]c1=O	·	·	7	-4	-4	6	·
NC(=O)COc1ccc(-c2noc(COc3ccccc3[N+](=O)[O-])n2)cc1	-1	-6	5	2	-1	-4	·
CCOc1cc(CNc2ccc(N3CCCC3)cc2)cc(Cl)c1OC	23	22	1	13	8	3	·
O=C(NNC(=S)Nc1ccc(Cl)c(Cl)c1)c1cccc([N+](=O)[O-])c1	32*	85*	·	·	·	·	91*
CC(=O)c1c(C)n(-c2ccccc2)c2ccc(OCC(N)=O)cc12	5	47*	0	1	1	5	52*
CCc1ccc2c(c1)C(c1ccncc1)=NNC(c1ccccc1)=N2	9	48*	5	-2	0	1	59*
COc1ccc(-n2nc3c(N4CCC(C(=O)N5CCC(C)CC5)CC4)nnc(C)c3c2C)cc1	1	68*	1	5	-1	-4	75*
O=C(CNCC1CCCCC1)Nc1ccccc1N1CCCCC1	5	41*	3	1	-19	0	39	ATG4B confirm=65*
CC1CCCCN1S(=O)(=O)c1ccc2c(c1)C(C)(C)C(=O)N2C (stereo not drawn)	4	-2	2	-2	-1	3	·
CC(C)c1ccc2c(c1)C(c1ccc(N3CCOCC3)cc1)=NNC(c1cccs1)=N2	2	70*	0	1	-2	2	72*
COc1ccc(-c2sc3cc4c(cc3c2C#Cc2ccc(N)cc2)OCO4)cc1	15	0	11	29	2	11	·
CN(C)c1ccc(/C=N/NC(=O)c2cccc(C(=O)N/N=C/c3ccc(N(C)C)cc3)n2)cc1	3	-7	0	-2	2	1	·
O=C1C=C(c2cccc(CO)c2)C[C@@H](c2ccc(F)cc2)C1	3	6	-1	-1	-1	4	·
COc1cc(/C=C2/C(=N)N3C(c4ccccc4)=CSC3=NC2=O)ccc1OCC(=O)O	14	-1	7	16	-2	3	·
COc1ccc(Nc2nnc(SCC(=O)/C=C3/N(C)c4ccccc4C3(C)C)s2)cc1	10	-5	-3	-13	3	7	·
O=c1c2ccccc2nc(SCc2cn3ccsc3n2)n1-c1ccccc1F	11	66*	0	1	-2	0	72*
CC(C)c1ccc(NC2CCCN(C(=O)c3cc(C(C)C)nc(N)n3)C2)cc1 (stereo not drawn)	5	75*	6	3	-2	7	77*
CC(Sc1ncnc2sc(-c3ccccc3)cc12)C(N)=O (stereo not drawn)	9	48*	6	-6	-3	6	62*
SMILES	pPAFAH FP inh	ATG4B inhibitor	PAFAH1B2 FP inh	PAFAH2 inh	DAGLB inh	PAFAH1B3 FP inh	PLA2 ctr	others
COc1ccc(Nc2cc(C(=O)N3CCc4ccccc4C3)c3ccccc3n2)c(OC)c1	18	68*	-7	-6	4	9	82*
C=CCNC(=O)COc1ccc(N(C)S(=O)(=O)c2ccc(NC(C)=O)cc2)cc1	0	-4	2	0	0	8	·
Cc1c(Cl)c([N+](=O)[O-])nn1CCCC(=O)Nc1cccc(Cl)c1	2	75*	4	-5	-1	0	78*
CCc1ccc(N2C(=O)CN(Cc3sccc3C)C2=S)cc1	5	92*	0	0	-8	9	98*
COc1cc2nc(-c3ccccc3C)oc(=O)c2cc1OC	1	10	1	6	-2	10	·
O=C(c1cc(-c2ccccc2O)on1)N1CCc2ccccc2C1	2	32	3	-3	-3	7	·
Cc1cccc(N=Cc2cc(Br)cc(Cl)c2O)c1	-3	40*	2	11	6	9	31	ATG4B confirm=63*
Cc1cc([N+](=O)[O-])nn1CCCC(=O)Nc1cc(Oc2ccccc2)cc([N+](=O)[O-])c1	4	55*	1	-5	-1	-5	58*
O=C1C(=O)c2c(C(=O)c3ccccc3)coc2-c2ccccc21	19	65*	1	0	3	9	89*
Cc1c(OCC(=O)NCC(O)c2ccccc2)ccc2c(-c3ccccc3)cc(=O)oc12 (stereo not drawn)	4	-14	-1	1	-5	-5	·
CN1C(=O)CSc2ccc(NC(=O)NCc3ccc(F)cc3)cc21	17	64*	-1	-6	-2	0	79*
C/C=C/c1ccc(OCCOc2cc(C=O)ccc2OC)c(OC)c1	28*	47*	8	5	-6	-3	48
CCOC(=O)c1cn(Cc2c(C)c(C)c(C)c(C)c2C)nn1	1	61*	0	-1	-4	-3	59*
Cc1ccc(C)c(N2CCN(C(=O)CCn3c(=S)[nH]c4cc5c(cc4c3=O)OCO5)CC2)c1	2	51*	0	-10	1	5	50*
COc1cc(NC(=O)COC(=O)C2CC(O)CN2S(=O)(=O)c2ccc(Cl)cc2)c(C)cc1[N+](=O)[O-] (stereo not drawn)	·	-11	2	8	2	11	·
O=C(O)c1cc(-n2nnnc2SCc2ccccc2F)ccc1Cl	1	-1	1	0	-2	2	·
COc1ccc([N+](=O)[O-])cc1NC(=O)COC(=O)C12CC3CC(CC(O)(C3)C1)C2	·	·	·	·	0	·	·

High-throughput results: PubChem, several laboratories
